Screening results: PubChem, The Scripps Research Institute Molecular Screening Center
ASK1 inh – ASK1 kinase inhibitors, primary screen, biochemical, AlphaScreen; Mitogen-activated protein kinase kinase kinase 5 (Homo sapiens), Q99683; AlphaScreen MKK6 phosphorylation by ASK1, luminescence; inhibition, % at 7.44 µM; hit rate 0.99% among 22,000; AID 1159602, 2016; in the data active means inhibition above about 35%;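 further: 0% = median of compound wells and 100% = no enzyme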
ULK1 inh – ULK1 kinase inhibitors, primary screen, biochemical, AlphaScreen. Serine/threonine-protein kinase ULK1 (Homo sapiens), O75385. AlphaScreen Atg13 phosphorylation by ULK1, luminescence. inhibition, % at 5.96 µM. hit rate 1.9% among 30,000. AID 1259251, 2017; in the data active means inhibition above about 43%;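 further: 0% = median of compound wells and 100% = no enzyme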
The depositor's hits bear a star. In the library only some 2.4% were active in any assay of this set; here they are far more common.

How did O=C1OCCN1c1ccc(Nc2nccc(-c3cncc(N4CCOCC4)c3)n2)cc1 do in these assays?
ASK1 inh: 6; ULK1 inh: 4

Results for CCCNc1cc(N2CCCC(C(=O)N(CC)CC)C2)ncn1 (centres undefined) ?
ASK1 inh: 3; ULK1 inh: -12

What do the screens show for `Cc1cc(NCc2ccccc2)nc(Nc2cccc(N(C)C)c2)n1`?
ASK1 inh: 23; ULK1 inh: 9

What do the screens show for `CCCNc1cc(C)nc(-c2ccc(C(=O)NC3CC3)cc2)n1`?
ASK1 inh: 4; ULK1 inh: 0

How did CN1CCN(C(=O)c2ccc(Nc3nccc(-c4ccccc4)n3)cc2)CC1 do in these assays?
ASK1 inh: 22; ULK1 inh: -1

What do the screens show for `c1ccc(Nc2cc(Nc3ccncn3)ncn2)cc1`?
ASK1 inh: -13; ULK1 inh: 46*

What do the screens show for `Oc1ccc(CCNc2nc(Nc3ccc4ncccc4c3)nc3nc[nH]c23)cc1`?
ASK1 inh: -29; ULK1 inh: 60*

How did N[C@H](Cc1ccc(Br)cc1)C(=O)N1CCC(C(=O)Nc2ccncc2)CC1 do in these assays?
ASK1 inh: -3; ULK1 inh: 5

Results for Cc1nc(-c2cncc(-c3ccc(F)cc3)c2)cc(N2CCC(O)CC2)n1 ?
ULK1 inh: -4

Results for OCCNc1ncnc2nc(-c3csc4ccccc34)[nH]c12 ?
ASK1 inh: -16; ULK1 inh: -14

Results for O=C1c2ccccc2C(=O)N1Cc1nc2ccncc2[nH]1 ?
ASK1 inh: 7; ULK1 inh: 2

How did O=C(Cc1cn(-c2ccc(NCCCN3CCCC3=O)nn2)c2ccccc12)Nc1ccc(Oc2ccccc2)cc1 do in these assays?
ASK1 inh: 16; ULK1 inh: -13

How did O=C(NCc1nc2ccccc2[nH]1)c1ccnc(-c2ccc(N3CCOCC3)nc2)c1 do in these assays?
ASK1 inh: -5; ULK1 inh: 4

Results for C=C1c2cccc(O)c2C(O)=C2C(=O)[C@]3(O)C(O)=C(C(N)=O)C(=O)[C@@H](N(C)C)[C@@H]3[C@@H](O)[C@H]12 ?
ULK1 inh: 64*

What do the screens show for `CNC(=O)c1cccc(Nc2cc(Nc3ccc(N4CCOCC4)cc3OC)ncc2C(F)(F)F)c1`?
ASK1 inh: 21; ULK1 inh: 18

What do the screens show for `Cc1cnc(-c2ccc(C(=O)N3CCN(C)CC3)cc2)nc1NCc1cccc(C(F)(F)F)c1`?
ASK1 inh: -3; ULK1 inh: -5

How did O=C(NCc1cccc(C(F)(F)F)c1)c1cccc(-c2csc3ccccc23)n1 do in these assays?
ASK1 inh: -38; ULK1 inh: -15

Results for CN1CCN(CCNC(=O)c2cncc(-n3ncc4cc(Nc5c(Cl)cccc5Cl)ccc43)c2)CC1 ?
ASK1 inh: -14; ULK1 inh: 7

What do the screens show for `CCc1c[nH]c2ncnc(-c3ccc(NC(=O)Nc4cccc(C(=O)NC(C)C)c4)cc3)c12`?
ASK1 inh: 18; ULK1 inh: 16

What do the screens show for `COCCOc1cc(-c2cn[nH]c2)ccc1NC(=O)NCc1cccc(OC)c1`?
ASK1 inh: -19; ULK1 inh: -20

How did CNC(=O)c1cc(F)ccc1Nc1cc(Nc2ccc3c(c2)NC(=O)C3)ncc1C(F)(F)F do in these assays?
ASK1 inh: 1; ULK1 inh: 64*

Results for CC(C)N(CCNc1nc(Nc2ccncn2)nc2c1ncn2C(C)C)C(C)C ?
ASK1 inh: 0; ULK1 inh: 5

How did O=C(NC1CC1)c1ccnc(Nc2ccncc2)c1 do in these assays?
ASK1 inh: -4; ULK1 inh: 5

How did CN(C)c1ccc(-c2cc(NCc3cccc(C(F)(F)F)c3)ncn2)cc1 do in these assays?
ASK1 inh: -6; ULK1 inh: 4

Results for Cc1cc(Nc2ccc(N3CCOCC3)cc2)nc(Nc2ccccc2)n1 ?
ASK1 inh: 42*; ULK1 inh: 7

What do the screens show for `CC(=O)Nc1ccc(Nc2nc(NCc3cccnc3)nc3c2ncn3C(C)C)cc1`?
ASK1 inh: 5; ULK1 inh: 68*

What do the screens show for `CC(=O)NC(=S)NNC(=O)c1ccc(OCc2ccccc2)cc1`?
ULK1 inh: -4

How did O=C(CCl)Nc1nc(-c2ccc(Br)cc2)cs1 do in these assays?
ULK1 inh: 45*

What do the screens show for `Fc1ccc(-c2cc(NCCCn3ccnc3)nc(-c3ccccc3)n2)cc1`?
ULK1 inh: -58

How did COc1ccc(CCNC(=O)c2cccc(N3CCCC3CO)n2)cc1 (centres undefined) do in these assays?
ASK1 inh: -4; ULK1 inh: -24

What do the screens show for `CC(=O)Oc1c(C)c(C)c2c(c1C)CCC(C)(CCCC(C)CCCC(C)CCCC(C)C)O2` (centres undefined)?
ULK1 inh: 2

How did CC(C)NC(=O)c1cccc(NC(=O)Nc2ccc(-c3ncnc4[nH]cc(Cl)c34)cc2)c1 do in these assays?
ASK1 inh: 20; ULK1 inh: 70*
